system: T1, DRAK1; conditions: concentration: 1 μM, replicates: in singlicate; n = 1
T1 construct: gene STK17A
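Further: KINOMEscan kinase panel screen.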

Structure (SMILES)	%Inh
c1ccc(-c2ccc3c(-c4ccnc(Nc5ccc6c(c5)OCCO6)n4)cnn3n2)cc1 [GW818941]	15%
CCCc1ccc(S(=O)(=O)NC2CCN(c3ccnc(Nc4ccc(OC)cc4)n3)C2)cc1 (stereo not shown) [GSK1379737]	0%
Clc1cccc(-c2nc(Nc3ccncc3)c3ccccc3n2)c1 [GW873004]	0%
Cc1ccc(O)cc1Nc1cc(C(F)(F)F)nc2ccc(-c3ccncc3)cc12 [GW630823]	21%
COc1cc2ncnc(Nc3ccc(OCc4ccccc4Br)c(Cl)c3)c2cc1OC.Cl [GI261590]	9%
Clc1ccc(-c2cc(-c3c[nH]nc3-c3ccccn3)ccn2)cc1 [GW681251]	0%
CC(C)(C)OC(=O)NC1CCCN(c2cc(-c3ccc4c(N)n[nH]c4c3)nc(N)n2)C1 (stereo not shown) [GSK2286096]	96.3%
Cc1cccc(-c2nc(Nc3ccc4[nH]nnc4c3)c3ccccc3n2)n1 [GW867587]	0%
O=C(Nc1ccccc1)Nc1ccc(Oc2ccc3nccn3n2)cc1	0%
CNc1nccc(-c2c(-c3ccc(F)cc3)ncn2CCCN2CCOCC2)n1 [SB-222516]	12%
Fc1cccc(COc2ccc(Nc3ncnc4sc(-c5ccc[nH]5)cc34)cc2Cl)c1 [GW707818]	3%
O=C(Nc1ccccc1F)NC1CCN(c2ccnc(Nc3ccc(F)cc3)n2)C1 (stereo not shown) [GSK1379722]	0%
Cl.Cl.c1ccc(-c2cc3ccncc3cc2OC2CCNCC2)cc1 [GSK1122999]	21%
